# Screening results (PubChem)
# rCAG binder – r(CAG) repeat RNA binding. TO-PRO-1 dye displacement fluorescence. inhibition, % at 3 µM. 1.3% of 370,000 active. AID 651821;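 active = inhibition above the plate cutoff, the mean of all test compounds on that plate plus 3 SD, cut at about 35% in these data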;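 also: 0% = DMSO alone and 100% = 100 µM mitoxantrone as full dye displacement; higher means more dye released from RNA so lower well fluorescence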
# LANA-H2A inh – blocks KSHV LANA binding to histone H2A/H2B. cell-free LANA-H2A/H2B peptide, fluorescence polarization. inhibition, % (test concentration not listed). 0.6% of 320,000 active. AID 2629; in the data active = inhibition mostly above about 10%, no sharp cut-off; inactive = mostly below about 6.7%
# PRMT1 FP inh – inhibitors of human PRMT1; Q99873; recombinant PRMT1, activity-based probe fluorescence polarization; inhibition, % at 2.79 µM; 1.3% of 370,000 active; AID 652257;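 active = inhibition above about 21% made by adding two undisclosed values, limit read from the data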
# ABHD5 PLIN5 PPI – inhibitors of human ABHD5-perilipin-5 interaction; AID 602281; inhibition, % at 4 µM; 0.78% of 360,000 active; Split G. princeps luciferase complementation, luminescence, 4 h; Q00G26+Q8WTS1;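 active = inhibition above the mean inhibition across every tested compound plus 3 SD, cut at about 22% in these data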;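 also: 0% = DMSO only wells and the 100% control is not disclosed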
# Rtt109 Vps75 – blocks Candida albicans Rtt109/Vps75 acetyltransferase activity | 0.16% of 330,000 active | inhibition, % at 34.9 µM | Q5AAJ8 | purified Rtt109/Vps75, ThioGlo CoA-SH fluorescence, 4 h;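 active = inhibition of at least 50% in every replicate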
# Target sequence (Q5AAJ8 whole entry, looked up): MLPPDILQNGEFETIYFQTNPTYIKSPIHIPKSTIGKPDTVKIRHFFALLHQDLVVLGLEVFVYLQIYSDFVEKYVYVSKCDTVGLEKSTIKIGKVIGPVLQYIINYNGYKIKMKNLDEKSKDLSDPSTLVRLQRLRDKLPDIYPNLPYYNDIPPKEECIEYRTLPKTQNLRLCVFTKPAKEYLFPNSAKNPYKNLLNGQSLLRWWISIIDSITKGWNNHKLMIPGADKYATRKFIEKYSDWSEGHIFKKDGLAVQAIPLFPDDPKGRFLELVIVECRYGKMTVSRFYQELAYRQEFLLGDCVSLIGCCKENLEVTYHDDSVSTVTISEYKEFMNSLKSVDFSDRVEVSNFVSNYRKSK
# ALR inh – inhibitors of human sulfhydryl oxidase ALR. P55789. inhibition, % (test concentration not listed). AID 485317. purified ALR, DTT oxidation, H2O2 HRP-luminol luminescence. 3.8% of 290,000 active;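 active = mean replicate inhibition above about 79%, with every replicate also reaching it, limit read from the data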
# Target sequence (P55789 whole entry, looked up): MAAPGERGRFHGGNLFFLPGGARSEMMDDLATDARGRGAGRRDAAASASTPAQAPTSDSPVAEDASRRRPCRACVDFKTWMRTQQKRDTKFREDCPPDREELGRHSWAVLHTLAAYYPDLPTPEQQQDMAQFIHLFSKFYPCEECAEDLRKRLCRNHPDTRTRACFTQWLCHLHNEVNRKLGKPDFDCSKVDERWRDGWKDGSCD
# An asterisk follows results filed as active; x = not tested or not shown; + = active, no number. This is a sample that favours compounds with a hit; in the whole collection about 5.9% have one here.
SMILES,rCAG binder,LANA-H2A inh,PRMT1 FP inh,ABHD5 PLIN5 PPI,Rtt109 Vps75,ALR inh
COC(=O)c1ccc(CNC(=O)CSc2nc3ccccc3[nH]2)cc1,0,-3,8,12,-16,41
Cc1cccc(NC(=S)NCCC(C)C)c1,0,-1,-1,-3,5,92*
CCc1ccc(-c2nc(CSCC(=O)N3CCN(c4ccccn4)CC3)c(C)o2)cc1,-5,5,-1,5,-14,85*
O=C(O)CCc1ccc(-c2ccccc2)n1CC(=O)O,7,-1,23*,0,-7,x
COc1cccc(CNc2ccc3[nH]c(=O)[nH]c3c2)c1OCc1ccccc1,x,10,x,-16,-5,99*
COc1cccc(-n2c(CCn3nc(C)c([N+](=O)[O-])c3C)n[nH]c2=S)c1,3,2,0,-1,3,85*
COC(=O)CN1C(=O)S/C(=C/c2ccc(N3CCCCC3)o2)C1=O,9,-59,9,27*,-5,69
O=Cc1c(Sc2ccccn2)nc2ccccn2c1=O,-2,-3,2,2,7,97*
COC(=O)c1ccccc1NC(=O)CSc1nc(O)cc(=O)n1C1CCCC1,33,-4,16,-6,10,98*
COc1ccc(OC)c(/C=N/NC(=O)c2ccc3nc[nH]c3c2)c1,6,-7,1,0,-20,-5
Cc1ccc2c(c1)N(CCCC(=O)NCc1ccc(F)cc1)C(=O)CO2,1,x,3,x,x,x
C#CCN(C[C@@H]1[C@@H](OC(=O)NC2CC2)[C@@H](OC(=O)NC2CC2)CN(C(=O)OC(C)C)N1C(=O)OC(C)C)S(=O)(=O)c1ccc(C)cc1,1,x,3,3,x,x
Cc1c(/C=N\NC(=O)c2ccc(F)cc2)cnn1C,-2,-2,-1,8,-1,99*
CC1(C)CC(Nc2ccc(Nc3ccccc3)cc2)CC(C)(C)N1,3,3,23*,9,-10,99*
Cc1ccc(-c2cc(C(=O)OCC(=O)N(C)C3CCS(=O)(=O)C3)c3ccccc3n2)o1 (stereo not given),5,5,16,21,-12,-4
COc1cc(C=C(c2nc3ccccc3s2)c2nc3ccccc3s2)ccc1O,20,1,2,5,1,12
CC1(C)CC(=O)C2=C(C1)OC(N)=C(C#N)C2c1cccs1 (stereo not given),-2,-2,2,2,5,96*
CCCN(CC1CC1)c1c2c(nc3ncnn13)CCCC2,0,x,0,x,x,x
Cc1ccc(-c2nc(-c3ccccn3)sc2CC(=O)O)cc1,5,5,-2,3,2,99*
C=CCN1C(=O)[C@@H](CC(=O)N2CCSCC2)[C@]2(C(=O)OC)CCCCC=C12,7,x,-1,x,x,x
CCOC(=O)[C@]12CCC=C1N(Cc1ccc3c(c1)OCO3)C(=O)[C@H](CC(=O)N1CCOCC1)C2,3,x,-2,-4,x,x
Cc1ccc(NCCC(=O)c2cccs2)cc1,-2,4,7,2,10,99*
COc1ccc2nc3n(c(=O)c2c1)-c1ccccc1C(=O)NC3Cc1ccccc1 (stereo not given),2,-3,3,x,x,2
CCOC(=O)N1CCN(CC(O)c2ccc3c(c2)CCN3)CC1 (stereo not given),4,-3,-5,12,17,82*
C=CCn1c(SCC(=O)N2c3ccccc3Sc3ccccc32)nnc1-c1ccco1,-4,23*,-4,5,16,x
SMILES,rCAG binder,LANA-H2A inh,PRMT1 FP inh,ABHD5 PLIN5 PPI,Rtt109 Vps75,ALR inh
CCC(=O)Nc1nnc(S(=O)(=O)N(C)Cc2ccco2)s1,1,2,4,11,7,1
Cc1cc(NC(=O)c2ccco2)sc1C,4,-11,3,-3,4,98*
COCCNC(=S)N(CCc1c(C)[nH]c2ccccc12)Cc1cccnc1,-1,1,7,-1,8,97*
CCN(CC)c1ccc(NC(=S)NC(=O)c2cccs2)cc1,2,1,1,-10,9,98*
Cc1cccc(N/N=C2/COC(C)(C)CC2=O)c1,-2,1,-1,-2,0,93*
COc1cc(OC)c2ccc(=O)oc2c1C(CCN1CCCC1)c1ccc(N(C)C)cc1 (stereo not given),3,1,0,-10,-3,98*
N=c1c[n+](N2CCOCC2)[n-]o1,6,-1,0,4,56*,5
CC(=O)CSc1ncnc2sc3c(c12)CCC3,0,-2,-5,-5,4,94*
CC(=NNC(=O)CSc1nnc(-c2ccccc2)n1-c1ccccc1)c1cccc([N+](=O)[O-])c1,2,x,-12,x,x,x
CCCCNC(=O)C1CCCN1C(=O)Nc1ccc2c(c1)OCO2 (stereo not given),2,x,2,x,x,x
COc1ccc(/C=N/NC(=O)CCn2nc(C)cc2C)cc1O,-3,3,-2,-1,30,77*
CCOC(=O)CSC1=C(C#N)C(=O)NC2(CCCCC2)S1,1,0,16,-10,3,98*
O=C(Nc1cccc(O)c1)c1ccc2c(c1)C(=O)N(Cc1ccco1)C2=O,9,3,2,-1,4,0
COc1cc(/C=N/N2CCN(Cc3ccc(C)cc3)CC2)cc(OC)c1O,-6,2,-2,-3,11,99*
C=CCN=C1NC(c2ccc(C(F)(F)F)cc2)C(C(=O)OC)=C(C)N1Cc1ccccc1C(F)(F)F (stereo not given),0,x,2,x,x,x
O=C(CCl)NC1CCCc2ccccc21 (stereo not given),-2,-1,-2,4,3,x
CC(C)CN1C(=O)C[C@]2(C(=O)N(C)c3ccc(NS(=O)(=O)c4ccc(F)cc4)cc32)C1c1ccccc1 (stereo not given in full),2,x,-3,x,x,x
COC(=O)[C@H](NC(=O)c1cc(-c2ccccc2)sc1N)C(C)C,9,x,18,-6,x,x
CS(=O)(=O)c1ccc(C(=O)OC2CCOC2=O)cc1[N+](=O)[O-] (stereo not given),2,4,2,7,-2,94*
COc1cc(NC(=O)C/C(C)=N/NC(=O)C2CCCCC2)c(OC)cc1Cl,10,1,5,8,4,8
Nc1nc2c(ncn2[C@@H]2O[C@H](C(=O)NC3CCCCC3)[C@@H](O)[C@H]2O)c(=O)[nH]1,1,x,0,x,x,x
CC(C)N(C(=O)[C@H]1C[C@H](CC(=O)NCc2cccc(C(F)(F)F)c2)C(=O)N2CCc3c([nH]c4cc(-c5ccco5)ccc34)[C@]12C)C(C)C,11,x,15,22*,7,x
